# Source: PubChem BioAssay AID1578 (Sanford-Burnham Center for Chemical Genomics, 2009)
# Values joined by “and” are separate entries in the source; they are usually repeats but may differ in a detail not shown here. Identical values can stand only once. The campaign covered roughly 290,000 compounds. About 3,000 (1%) were called active. This excerpt belongs to a sample that is enriched for actives. A number with no mark means an inactive call. No stated cut-off is given here; in the data, active means inhibition mostly above about 36% (no sharp cut-off); inactive means mostly below about 34%.
# Test: inhibition of NOD1-driven NF-kB reporter – cell-based, luminescence, uHTS, primary screen (AID 1578);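 further: HEK-293T reporter cells stimulated with the NOD1 agonist gamma-tri-DAP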
# Settings: NOD1-driven NF-kB luciferase reporter cells, at 4 µM, active compounds read high
row,SMILES,inhibition
1,CCC(=O)Nc1cccc(-c2cnc3ccccc3n2)c1,-54.6%
2,Cc1nn(-c2ccccc2)nc1C(=O)Nc1nnc(C(F)(F)F)s1,54.4% (active)
3,CCOC(=O)c1ccc(N2C(=O)CC(C)(CC)CC2=O)cc1,-5%
4,O=C(O)c1cccc(NC(=S)N/N=C/c2ccccc2OCc2cccc(Br)c2)c1,-13.5%
5,O=c1cc(NS(=O)(=O)c2ccccc2)nc(SCc2c(Cl)cccc2Cl)[nH]1,102% (active)
6,CCCCC(CCCC)=N/N=C/c1c(O)n(CC)c2cc(C3=NNC(=O)CC3)ccc12,-49.6%
7,COc1cc(NS(=O)(=O)c2ccc(NC(=S)NC(=O)c3sc4cc(F)ccc4c3Cl)cc2)nc(OC)n1,47.7%
8,Cc1cc(C(=O)NC2CCCN(Cc3ccccc3F)C2)no1 (centres undefined),-19.1%
9,Cc1onc(C(=O)NN)c1C(=O)Nc1ncc(C(F)(F)F)cc1Cl,-8.1%
10,Cn1ncnc1SCc1cn2cccnc2n1,-16.1%
11,COc1ccc2c(c1)C(=O)CC(c1ccccc1F)O2 (centres undefined),5.9%
12,O=C(O)CCCN1C(=O)/C(=C\c2ccco2)SC1=S,-3.5%
13,Cc1cc(C)c2c(N)c(C(=O)c3ccc(Br)cc3)oc2n1,68.7% (active)
14,COc1cccc(NC(=O)C2CCN(S(C)(=O)=O)CC2)c1,-30.4%
15,NC(=O)C1CCN(Cc2ccc(OCc3ccccc3)cc2)CC1,-29.8%
16,O=C(CN1C(=O)CCSc2ccc(S(=O)(=O)N3CCCC3)cc21)Nc1ccccc1Cl,-4.7%
17,O=C(CCS(=O)(=O)c1cc2c(cc1Cl)NC(=O)CO2)NCc1ccc(F)cc1,-25.6%
18,O=c1c2nnn(-c3cccc(F)c3)c2ncn1Cc1ccccn1,-4.3%
19,COCCN=C1OC(=O)N2C(=O)C3=C4[C@@H](C[C@H]5C(=O)N(c6ccccc6)C(=O)[C@H]5[C@H]4[C@@]12Cc1ccccc1)[C@H]1C(=O)N(c2ccccc2)C(=O)[C@H]1[C@H]3C,4.5%
20,Cc1cc(C(=O)N2CCN(Cc3ccccc3)CC2)ccc1[N+](=O)[O-],0.5%
21,C/C(=N\NC(=O)c1ccccc1O)c1cccs1,69.7% (active)
22,CCCCCN(C(=O)NC(=O)NC(C)CC)S(C)(=O)=O (centres undefined),-3.8%
23,CC(Oc1ccc([N+](=O)[O-])cc1)C(=O)NCCCN1CCOCC1 (centres undefined),-6.2%
24,Cc1ccc(/C=C2/SC(=S)N(CCCC(=O)Nc3cc([N+](=O)[O-])ccc3O)C2=O)cc1,71.1% (active)

row,SMILES,inhibition
1,COc1ccc2[nH]c(C(=O)O)c(NS(=O)(=O)c3ccc(C)c(C)c3)c2c1,-3.1%
2,COc1cc(-c2noc(C)c2-c2ccc3[nH]ccc3c2)cc(OC)c1OC,33.3%
3,O=C(NCC(=O)N(c1ccc(Cl)cc1)C(C(=O)NC1CCCC1)c1ccncc1)c1ccco1 (centres undefined),-13.1%
4,COc1ccc2[nH]c3c(N4CCN(Cc5ccc6c(c5)OCO6)CC4)ncnc3c2c1,23.1%
5,O=c1ccc(Cl)n[nH]1,61.4% (active)
6,COc1ccc(-c2oc(NC(=O)c3ccc(C)cc3)c(C#N)c2-c2ccc(OC)cc2)cc1,-18.9%
7,CCCCNC(=O)Nc1c(C(=O)OCC)[nH]c2ccccc12,-25.1%
8,Cc1ccc2[nH]cc(C(=O)CCl)c2c1,107% (active)
9,Cc1cccc(N=C2NN=C(c3ccc4c(c3)OCCO4)CS2)c1,-35.2%
10,CC(/C=N/n1cnnc1)=C\c1ccccc1,-1%
11,CCN1CCN(Cc2ccc(NC(=O)c3ccc(C)c(NC(=O)N4CCNC4=O)c3)cc2C(F)(F)F)CC1,-7.6% and 18%
12,Cc1ccc(CN2C3=NCCCN3c3ccccc32)cc1,-29.5%
13,O=c1cnc2ccccc2n1Cc1ccc(Br)cc1,-18.3%
14,CSC1=C(C#N)C(=O)NC(c2ccccc2O)S1 (centres undefined),-3.8%
15,CC1=CC(C)(C)N2C(=O)C3(C(C#N)=C(N)OC4=C3C(=O)CC(C)(C)C4)c3cc(C)cc1c32 (centres undefined),13.2%
16,O=S(=O)(O)c1cccc2c(N=Nc3ccc(O)c4ncccc34)cccc12,25.1%
17,Cn1cccc1C(NC(=O)c1ccccc1)C(Cl)(Cl)Cl (centres undefined),-0.5%
18,CC(C)NC(=O)CSc1nc(N)c(-c2ccccc2)c(=O)[nH]1,7.6%
19,Cc1cc(OCC(=O)Nc2ccncc2)ccc1Cl,27.1%
20,N#Cc1cc(NC(=O)c2ccc(F)cc2)c(=O)n2c1[nH]c1ccccc12,67.8% (active)
21,COCCN1C(=O)C(CC(=O)Nc2ccc(C(C)=O)cc2)SC1=Nc1ccccc1 (centres undefined),4.5%
22,Cc1cc2c(cc1S(=O)(=O)Nc1cccc(F)c1)n(C)c(=O)c(=O)n2C,13.5%
23,C=CCc1cc(Cl)ccc1OCCNCCCOC,-15.8%
24,O=C(NNC1=Nc2ccccc2SC1)c1ccc(Cl)cc1,78.1% (active)

row,SMILES,inhibition
1,O=C(Nc1ccc(Cl)c(Cl)c1)Nc1nnc(-c2ccncc2)s1,-26.4%
2,COc1ccc(OC)c(N/C=C/C(=O)c2ccccc2)c1,62.5% (active)
3,Clc1cccc(-c2nn3c(-c4ccncc4)nnc3s2)c1,-14%
4,CCN(c1ccccc1)S(=O)(=O)c1cccc(C(=O)N2CCN(S(=O)(=O)c3ccccc3)CC2)c1,-20.1%
5,CC1(C)CC(=O)c2c(O)cc(O)cc2O1,-18.9%
6,Cc1ccc2nc(NC(=O)c3ccc(OCC4CCCO4)cc3)sc2c1 (centres undefined),3.2%
7,O=C(Cc1ccc(Br)cc1)OCC(=O)N1CCc2ccccc2C1,-12.8%
8,O=C(c1ccc(Sc2cccc(Cl)c2)c([N+](=O)[O-])c1)N1CCN(c2ccccn2)CC1,-34.4%
9,Cc1ccc(C(=O)Nc2cccc(C(=O)NCc3ccccc3)c2)cc1,-41.3%
10,Cc1cc[n+](CC(=O)c2cccc([N+](=O)[O-])c2)c2ccccc12,-5.3%
11,N/C(=N\OC(=O)c1ccc([N+](=O)[O-])cc1Cl)c1ccccn1,45.8%
12,O=C(O)c1ccc(/C=C(\c2nc3ccccc3[nH]2)c2nc3ccccc3s2)cc1,4.6%
13,O=S(=O)(CC(CN1CCCCC1)N1CCCCC1)c1ccccc1 (centres undefined),9.2%
14,COCCn1c(C)cc(C(=O)COC(=O)c2ccc(Br)o2)c1C,-30.4%
15,Cc1cc(C(=O)NC2CCCc3c2cnn3-c2cccc(C)c2C)no1 (centres undefined),11.2%
16,Cc1ccc(CS(=O)(=O)CCC(=O)NCCCN2CCCC2)cc1,-5.9%
17,COCCn1c(Cc2ccccc2)nnc1SCC(=O)Nc1cc(C)on1,-22.5%
18,O=C(O)c1ccc(Nc2nc3ccccc3nc2NS(=O)(=O)c2cccs2)cc1,-3.1%
19,CN(C)c1c(F)cc(C(=O)NC(=O)NCc2cccnc2)cc1F,-15%
20,O=S(=O)(NCc1nc2ccccc2[nH]1)c1ccccc1,-21.9%
21,Cc1nsc(Nc2ccc([N+](=O)[O-])cc2)c1C#N,60.4% (active)
22,CCOc1ccc2c(c1)OC(c1ccc(C)cc1)(C(F)(F)F)NC2=O (centres undefined),101% (active)
23,C=CCN1C(=O)C(CC(=O)O)SC1=Nc1ccc(C)cc1 (centres undefined),-23.8%
24,Cc1ccc2c(c1)C1CN(C)CCC1N2C(=S)NC(=O)c1ccc(Br)cc1 (centres undefined),61.2% (active)

row,SMILES,inhibition
1,C=CCC(c1ccccc1F)N(CCN1CCOCC1)C(=O)Nc1cccc(Cl)c1 (centres undefined),7.7%
2,Cc1ccc(CCCOC(=O)CN2CCCCC2)cc1,-29.9%
3,CN1CCC(OC(=O)Cc2ccc(Cl)cc2)CC1,-12.1%
4,Cc1ccc(CS(=O)(=O)CCC(=O)NCCN2CCCC2)cc1,-7.3%
5,Cc1ccc2cc(NC(=O)CC(CC(=O)O)c3ccccc3)ccc2n1 (centres undefined),-10.4%
6,Cc1ccccc1OCCCC(=O)Nc1nccs1,6.5%
7,COc1cc(/C=C/C(=O)c2ccc(O)cc2)ccc1OCC#N,29.2%
8,Cc1cccc(NC(=O)CSc2nccn2Cc2ccco2)c1C,-19.3%
9,CC1CCCN(c2nc3ccccc3nc2C(C#N)S(=O)(=O)c2cccs2)C1 (centres undefined),13.4%
10,Cc1ccc(S(=O)(=O)N(CC(=O)Nc2cccnc2)c2cccc([N+](=O)[O-])c2)cc1,-14.2%
11,OC(COC(c1ccc(F)cc1)c1ccc(F)cc1)CN1CCCC1 (centres undefined),40.5% (active)
12,Cc1ccc(C(=O)CSc2nnc3c4ccccc4nc(Cc4ccccc4)n23)cc1,-10.1%
13,CC(CC(=O)c1cccs1)CC(=O)c1cccs1,-14.5%
14,COc1ccc(CNCc2ccc(F)cc2)c(OC)c1,-19.8%
15,COc1cc(C)c(C)cc1S(=O)(=O)n1c(C)nc2ccccc21,-11.1%
16,COc1ccc(N(C(=O)Cn2nnc(-c3ccc(F)cc3)n2)C(C)C(=O)NC2CCCC2)cc1OC (centres undefined),10.1%
17,CCC1(c2ccccc2)NC(=O)N(CC(=O)NCc2ccccc2OC)C1=O (centres undefined),0.8%
18,Cc1cccc(N2CCN(Cc3nc(-c4ccccc4Cl)oc3C)CC2)n1,-11.6%
19,O=C(CCl)Nc1cc2[nH]c(=O)[nH]c2cc1Br,72.1% (active)
20,CCN(CC)c1ccc(/C=N/Nc2nc3ccccc3[nH]2)c(O)c1,11.9%
21,CCN(CC)S(=O)(=O)c1ccc(OC)c(NC(=O)CC2CCCC2)c1,-26.7%
22,Clc1ccc(/C=C/c2ncc[nH]2)c(Cl)c1,-2%
